The campaign covered roughly 360,000 compounds. About 2,000 (0.56%) were called active.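 How the source made its calls: active means activation above the average of all compounds screened plus 3 SD, cutoff fixed separately per campaign (cut at about 7.5% in these data); inactive means the rest.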 This excerpt belongs to a sample that is enriched for actives.
test: GAA850 frataxin promoter reporter upregulation – cell-based, luciferase luminescence, HEK293 lucGAA850, primary screen (AID 540364); conditions: HEK293 lucGAA850 FXN promoter luciferase reporter, 24 h; at 6 µM; active compounds read high; percent of 10 µM SAHA response;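 further: 0% = DMSO wells and 100% = 10 µM SAHA wells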

Compound | activation
COc1cc(/C=C/C(=O)Nc2ccc(OC)c(S(=O)(=O)N3CCOCC3)c2)ccc1OCC#N | -0.85% (inactive)
COc1ccc(Nc2nc(NCc3ccco3)nc(N/N=C/c3ccccc3Cl)n2)cc1 | 0.27% (inactive)
Cn1cc(S(=O)(=O)NC(c2ccccc2)c2ccccc2)c(=O)n(C)c1=O | -1.45% (inactive)
CC1CCC2(CC1)NC(=O)N(Cc1nnc(-c3cccs3)o1)C2=O (configuration not stated) | 1.39% (inactive)
CSc1nsc(SCC(=O)Nc2cc(C(=O)O)ccc2C)n1 | 0.88% (inactive)
Cc1ccc(C2C(C#N)C(C#N)N3CCCN23)cc1 (configuration not stated) | 3.84% (inactive)
O=C(N/N=C\c1cc2c(cc1Cl)OCO2)c1ccc(Br)s1 | 1.53% (inactive)
Cc1ccc(N=C2SCCCN2C(=O)c2cccc(N3C(=O)CCC3=O)c2)cc1Cl | -0.64% (inactive)
COc1ccc(CNC(=O)[C@@H]2CC=C[C@@H]3CCN(C4CC4)C(=O)[C@@H]32)cc1 | -0.64% (inactive)
COC(=O)CNC(=O)c1ccccc1[N+](=O)[O-] | 1.03% (inactive)
Cc1nc(SCc2ccc(F)cc2)c([N+](=O)[O-])[nH]1 | 0.83% (inactive)
CCC(C)N1C(=S)SC(C)(C)C1N(O)C(=O)NC1CCCCC1 (configuration not stated) | 0.24% (inactive)
Cc1cc(C)n2nc(CNS(=O)(=O)c3c(F)c(F)c(F)c(F)c3F)nc2n1 | 8.27% (active)
CC1(C(=O)NCc2ccc3c(c2)OCO3)CCN1C(=O)Cc1cccc2ccccc12 (configuration not stated) | 0.09% (inactive)
COc1ccccc1CNC(=O)C1Cc2ccccc2C(=O)O1 (configuration not stated) | -0.56% (inactive)
CC(C)(C)c1ccc(C(=O)NCc2ccco2)cc1 | 8.75% (active)
CC(C)CN(C(=O)CSc1nncn1C)C1CCS(=O)(=O)C1 (configuration not stated) | 0.57% (inactive)
O=C(O)CCCCCCCCCC[n+]1ccccc1 | 0.28% (inactive)
COc1ccc(S(=O)(=O)NCCCCOc2ccc(Cl)cc2)cc1 | 1.56% (inactive)
COc1ccc(-c2cc(C(=O)NCCCN3CCCC3=O)c3ccccc3n2)cc1OC | 0.37% (inactive)
COc1ccc(N2C(=O)CNC2=S)cc1 | -3.02% (inactive)
COc1cccc(-n2cc3c(c2-c2ccccc2)c(=O)n(C)c(=O)n3C)c1 | 1.09% (inactive)
CCOc1cc(CNCc2ccccn2)ccc1OCC(=O)NC(C)(C)C | -1.18% (inactive)

Compound | activation
CN(C(=O)c1cccc(NC(=O)Cc2ccc(NC(=O)C3CCCN(C(=O)C4CC4)C3)cc2)c1)C1CC1 (configuration not stated) | 0.38% (inactive)
COc1ccc(CCNS(=O)(=O)c2cc3c(cc2C)NC(=O)CO3)cc1OC | -0.37% (inactive)
CCCCc1ccc(NC(=S)N2CCCC(CO)C2)cc1 (configuration not stated) | 9.18% (active)
CCCc1c(C(=O)O)cnn1-c1ccc(Cl)cc1 | -0.1% (inactive)
Cc1cc(C)c2c(-n3cccc3)c(C(=O)NNS(=O)(=O)c3ccc(F)cc3)sc2n1 | -0.88% (inactive)
COCCn1c(=NC(=O)c2ccccc2[N+](=O)[O-])sc2cc(S(C)(=O)=O)ccc21 | 8.06% (active)
COCCNc1ncnc2c1ncn2[C@H]1CN(CCN2CCOCC2)C[C@@H](CO)O1 | 0.56% (inactive)
COc1ccc(NS(=O)(=O)c2ccc3oc(SCC(N)=O)nc3c2)cc1 | -1.75% (inactive)
CCOC(=O)c1c(C)oc2cc(Br)c(OCC(N)=O)cc12 | -1.34% (inactive)
O=C(Cc1ccccc1)Nc1ccc(C(=O)Nc2ccccc2C(=O)O)cc1 | -0.24% (inactive)
Cc1cc(NC(=O)Nc2ccccc2[N+](=O)[O-])no1 | 3.8% (inactive)
COc1ccc(-c2cc3nc(NCCOc4ccccc4)ccn3n2)cc1 | 0.64% (inactive)
CC1(c2ccc(Cl)cc2Cl)NC(=O)N(CC(=O)Nc2cccnc2Cl)C1=O (configuration not stated) | 0.61% (inactive)
CC(=O)N1CCN(c2ccc(NCc3ccc(C(C)C)cc3)cc2)CC1 | -1.92% (inactive)
C#CC(C)(C)NC(=O)CSc1nc2c(c(=O)n(C)c(=O)n2C)n1CCCC | 0.86% (inactive)
CSc1nc(N)c(C#N)c(-c2ccccc2Cl)c1C#N | 16.1% (active)
CC(=O)c1cnc(-c2ccccc2)s1 | -1.26% (inactive)
O=C(COC(=O)COc1cccc(F)c1)NCC1CCCCC1 | 2.16% (inactive)
O=C1COc2c1ccc(O)c2O | 1.71% (inactive)
COc1ccc(OC)c(NC(=O)c2cnn(-c3ccccc3Cl)c2NC(=O)c2ccco2)c1 | 2.28% (inactive)
CN(C)CCNC(=O)c1ccc(Cl)c2cc3ccccc3nc12 | 22.7% (active)
O=C(O)c1ccccc1-c1cccc2nncn12 | 0.6% (inactive)
CCN1CCN(c2nc(Nc3cccc(F)c3)nc(N)c2[N+](=O)[O-])CC1 | 3.12% (inactive)

Compound | activation
COc1ccc(C2Nc3ccccc3C(=O)N2c2ccc(Cl)cc2)cc1Cn1cc([N+](=O)[O-])cn1 (configuration not stated) | 10.7% (active)
CS(=O)(=O)c1ccc2nnn(OCC(=O)Nc3cccc(C#N)c3)c2c1 | -0.17% (inactive)
Cc1ccc2cc(/C=N/Nc3ccc(C(=O)O)cc3)c(Cl)nc2c1 | 8.93% (active)
COc1ccc(/C=C/C(=O)Nc2ccc(C)cc2)cc1S(=O)(=O)N1CCOCC1 | -0.63% (inactive)
Cc1nc(-c2ccc(F)cc2)c(CC(=O)Nc2cc(S(=O)(=O)N3CCCCC3)ccc2C)s1 | 18.7% (active)
CCOC(=O)[C@@H]1[C@H]2COc3ccc(Br)cc3[C@H]2N2C(=O)N(c3ccc(C)cc3)C(=O)[C@@]12C | 0.65% (inactive)
Cc1ccc(-n2c(C)cc(/C=C(\C#N)C(=O)NCC3CCCO3)c2C)cc1 (configuration not stated) | 8.72% (active)
COc1ccc(-c2csc(Nc3cccc(C)n3)n2)cc1OC | 0.8% (inactive)
COc1cccc(-c2ccc(C#N)c(SCC(=O)NCCc3ccc(Cl)cc3)n2)c1 | 1.81% (inactive)
CC(C)NC(=O)C1(C)CCCCN1Cc1cccc(C(F)(F)F)c1 (configuration not stated) | 0.98% (inactive)
COc1ccccc1N(CC(=O)Nc1ccc(C)cc1Cl)S(=O)(=O)c1cccs1 | 0.98% (inactive)
O=C(/C=C/Sc1ncn[nH]1)c1ccc(Cl)cc1 | 23.3% (active)
Cc1ccc(C2NC(=S)NC3=C2N2CCC3CC2)cc1 (configuration not stated) | 1.46% (inactive)
NC(c1csc(NC(=O)Nc2ccccc2Oc2ccccc2)n1)c1ccccc1Cl (configuration not stated) | -1.81% (inactive)
CC1C/C(=N/NC(=O)c2cccs2)CC(C)(C)C1 (configuration not stated) | 2.63% (inactive)
COC(=O)C1CCN(CC(N)=O)CC1 | -1.4% (inactive)
CC(=O)CCS(=O)(=O)c1ccc(C)c(C)c1 | 0.08% (inactive)
CSCCC(NC(=O)COc1ccccc1)C(=O)OCC(=O)c1cc2ccccc2o1 (configuration not stated) | -0.05% (inactive)
Cc1ccc(CC2(C)C(=O)Nc3ccc(OC(F)(F)F)cc32)cc1 (configuration not stated) | -1% (inactive)
CCc1noc(C)c1C(=O)N1CCN(S(=O)(=O)c2cccc(C(F)(F)F)c2)CC1 | -0.49% (inactive)
CCn1c(NCCc2ccc(OC)c(OC)c2)nc2c1c(=O)n(C)c(=O)n2C | -0.8% (inactive)
Cc1ccc(OCc2nc(C#N)c(N3CCCC3)o2)cc1 | 1.46% (inactive)
C=CCn1c(SCc2ccccc2)nc2c1c(=O)[nH]c(=O)n2C | 4.04% (inactive)

Compound | activation
COC(=O)CCc1sc(Nc2ccc(Br)cc2)nc1-c1ccc(OC)cc1 | 2.66% (inactive)
O=C(NC1CCCC1)C(c1ccco1)N(C(=O)c1csnn1)c1ccccc1 (configuration not stated) | 0.36% (inactive)
CCn1c(=O)c(=O)n(CC)c2cc(S(=O)(=O)N3CCc4ccccc43)ccc21 | 0.26% (inactive)
CCCOP(=O)(c1ccc(N(C)C)cc1)C(O)c1cc(OC)c(OC)c(OC)c1 (configuration not stated) | 0.98% (inactive)
CC[C@@]12C(=O)N(c3ccccc3)C(=O)N1[C@H](c1ccc(Br)cc1)[C@@H]1C(=O)N(C(C)(C)C)C(=O)[C@@H]12 | 15% (active)
O=C(COc1ccc(Cl)cc1Cl)NCCCNC(=O)c1cnccn1 | 7.84% (active)
COc1ccc(C2NC(=O)C(=O)/C2=C(\O)c2ccc(Cl)cc2)cc1OC (configuration not stated) | -0.36% (inactive)
Cc1cccc(C(=O)Nc2ccccc2C(=O)NCc2cccnc2)c1 | 0.13% (inactive)
O=C(NCCCNC(=O)c1ccccc1Cl)c1cnccn1 | 1.82% (inactive)
O=C(O)c1ccccc1N=N/C(=N/Nc1cc(S(=O)(=O)O)ccc1O)c1ccccc1 | -1.25% (inactive)
CCOC(=O)c1ccc(N=C2SC(C(=O)NC)CC(=O)N2CCc2ccccc2)cc1 (configuration not stated) | 0.94% (inactive)
CC(C)[C@H](NC(=O)c1ccc(F)cc1)C(=O)OCC(=O)NC(=O)c1cccn1C | 0.53% (inactive)
CC1CCc2sc3nc(N4CCN(CCO)CC4)n4ncnc4c3c2C1 (configuration not stated) | 7.88% (active)
COc1ccccc1C1=Nc2cccc3cccc(c23)N1 | 11.7% (active)
CCOC(=O)C1CCN(C(=O)Cn2nc(C)c3c(C)n(-c4ccccc4)nc3c2=O)CC1 | -0.2% (inactive)
CN(C(=O)c1cc2c(=O)n3ccccc3nc2s1)C1CCCCC1 | 8.38% (active)
CCC(C)c1ccc(NC(=S)N2CCCC2)cc1 (configuration not stated) | 2.31% (inactive)
CC(=O)N1CC2(C)CN(C(C)=O)CC(C)(C1)C2=O | 1.87% (inactive)
CNC(=O)c1ccc(CN(C)C(=O)c2cc(C3CC3)nc3c2cnn3C(C)C)cc1 | 1.69% (inactive)
CCOC(=O)C1CCN(C(=O)c2ccc3c(=O)n4nc(Nc5ccccc5CC)sc4nc3c2)CC1 | 0.72% (inactive)
Cc1ccccc1N1CC(c2nc3ccccc3[nH]2)CC1=O (configuration not stated) | -3.78% (inactive)
CN1C(=O)/C(=N/OC(=O)c2ccccc2Br)c2ccccc21 | 2.92% (inactive)
CC(Oc1ccccc1)C(=O)NN1Cc2ccccc2C1=N (configuration not stated) | 2.03% (inactive)

From PubChem BioAssay AID540364 (The Scripps Research Institute Molecular Screening Center, 2011)
